# From PubChem BioAssay
# This is a sample that favours compounds with a hit; in the whole collection about 12% have one here.
# PLK1 PBD block – inhibitors of human PLK1 polo-box domain binding; 360,000 tested, 2.8% active; AID 720504; Potency, µM, inactives show max response, negative = inhibition, hits mostly inhibitors; Plk1 PBD binding of FITC phosphopeptide, fluorescence polarization; P53350; note: potency is the fitted concentration of half-maximal effect; series mostly up to about 57 µM; % is set by controls: 0 for no effect and ±100 for the full control effect; nearly all actives have a fitted effect of over 65% in size
# PI5P4Ka inh – PI5P4K alpha (human) kinase inhibition; P48426; PI5P4Kalpha enzyme, ADP-Glo luminescence, 60 min; stronger effect = lower value; max response, %; 330,000 tested, 1.2% active; AID 652105; active = max response of -50% or lower; inconclusive = between -30% and -50%; inactive = -30% or higher; note: value at the top dose of about 77 µM; % is set by controls: 0 for no effect and ±100 for the full control effect
#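 PI5P4Kalpha ADP-Glo assay; 5 microM ATP final; 60 min RT reaction; HEPES pH 7.4/EGTA/CHAPS, 5% DMSO; controls lacking substrate or enzyme; luminescent end-point.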
# JMJD2A Tudor inh – blocks the human JMJD2A Tudor domain; O75164; 390,000 tested, 4.4% active; Potency, µM (doses to about 114 µM), for inactives: at the highest dose activity change, negative = inhibition, most hits filed as inhibitors; AlphaScreen JMJD2A-Tudor / H3K4me3 peptide binding; note: potency is the fitted concentration of half-maximal effect; % is set by controls: 0 for no effect and ±100 for the full control effect; nearly all actives have a fitted effect of over 50% in size
# Target sequence (O75164 whole entry, looked up, the tested form may be a part): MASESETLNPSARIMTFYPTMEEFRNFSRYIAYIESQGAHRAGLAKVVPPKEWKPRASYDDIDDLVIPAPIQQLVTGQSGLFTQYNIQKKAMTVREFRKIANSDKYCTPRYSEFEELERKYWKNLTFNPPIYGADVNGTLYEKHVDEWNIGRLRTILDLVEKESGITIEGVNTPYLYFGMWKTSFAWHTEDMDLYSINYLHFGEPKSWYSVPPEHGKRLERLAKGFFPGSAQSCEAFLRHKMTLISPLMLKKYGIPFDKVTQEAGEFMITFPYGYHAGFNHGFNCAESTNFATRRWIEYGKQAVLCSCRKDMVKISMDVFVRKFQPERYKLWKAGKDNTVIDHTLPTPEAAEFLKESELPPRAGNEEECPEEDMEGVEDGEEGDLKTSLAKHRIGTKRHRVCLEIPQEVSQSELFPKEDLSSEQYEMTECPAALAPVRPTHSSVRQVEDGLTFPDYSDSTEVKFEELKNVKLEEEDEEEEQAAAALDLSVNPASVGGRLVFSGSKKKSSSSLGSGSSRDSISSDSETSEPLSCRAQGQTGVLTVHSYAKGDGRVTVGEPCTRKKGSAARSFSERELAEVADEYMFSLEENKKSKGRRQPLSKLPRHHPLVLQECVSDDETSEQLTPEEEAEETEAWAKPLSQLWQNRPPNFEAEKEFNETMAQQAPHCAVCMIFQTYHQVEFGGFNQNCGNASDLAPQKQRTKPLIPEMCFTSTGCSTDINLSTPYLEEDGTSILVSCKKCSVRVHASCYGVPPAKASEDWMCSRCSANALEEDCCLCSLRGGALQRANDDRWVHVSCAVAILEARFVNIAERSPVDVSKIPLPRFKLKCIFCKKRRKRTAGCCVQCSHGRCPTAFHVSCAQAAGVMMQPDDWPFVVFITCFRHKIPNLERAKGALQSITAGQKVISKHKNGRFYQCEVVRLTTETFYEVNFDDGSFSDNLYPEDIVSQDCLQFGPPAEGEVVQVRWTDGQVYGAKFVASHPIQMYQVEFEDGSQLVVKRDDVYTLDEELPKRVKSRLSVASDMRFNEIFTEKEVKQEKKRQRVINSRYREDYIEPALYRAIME
# HP1b chromo inh – HP1-beta chromodomain-methylated histone interaction inhibition. 390,000 tested, 0.56% active. AlphaScreen HP1-beta / biotin-H3K9me3 peptide binding. P83916. Potency, µM (highest dose often 114 µM), without a hit: at the top dose activity change, negative = inhibition, actives largely listed as inhibitors; note: potency is the fitted concentration of half-maximal effect; nearly all actives have a fitted effect of over 70% in size
#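 HP1-beta protein (50 nM final) preincubated 30 min at room temperature with biotinylated H3(1-18)K9me3 peptide (50 nM) in PBS pH 7.4, 0.01% Tween-20, then compound added for 30 min. AlphaScreen streptavidin donor/nickel chelate acceptor beads (10 ug/mL final), 30 min dark, luminescence read.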
# G9a inh – G9a (human) methyltransferase inhibition | AID 504332 | Potency, µM (top dose mostly 102 µM), for inactives: top-dose activity, negative = inhibition, most hits filed as inhibitors | 350,000 tested, 8.8% active | G9a H3K9 monomethylation, AlphaScreen, 2 h; note: potency is the fitted concentration of half-maximal effect; % is set by controls: 0 for no effect and ±100 for the full control effect; nearly all actives have a fitted effect of over 75% in size
#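 Step 1: enzyme (final 20 nM) with compound, 15 min RT. Step 2: substrate peptide 500 nM and SAM 20 uM, 2 h RT. Step 3: anti-H3K9me1 antibody and AlphaScreen beads, 10 min, then plate read.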
# BAZ2B block – BAZ2B (human) inhibition | Potency, µM (doses to about 114 µM), without a hit: at the highest dose activity change, negative = inhibition, most hits filed as inhibitors | 360,000 tested, 4.4% active | AlphaScreen BAZ2B-H3K14Ac peptide displacement; note: potency is the fitted concentration of half-maximal effect; % is set by controls: 0 for no effect and ±100 for the full control effect; nearly all actives have a fitted effect of over 60% in size
#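 Protein-peptide AlphaScreen: BAZ2B 50 nM, b-H3K14Ac 50 nM, 1x PBS pH 7.4 + 0.01% Tween-20. Preincubation 30 min RT; cpd 30 min RT (top 110 uM); beads 20 min RT, light-protected.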
# The depositor's hits bear a star; ? = inconclusive; . = no result shown; ! = a repeat was not active; [ ] = another dose, or the depositor's remark. Unless noted, calls come from the whole dose curve; as a rule, active = well fitted curve in the direction sought with a large enough effect; inconclusive = small, poorly fitted or top-dose-only effect, or another doubt; inactive = no such curve, though single readings can be large; an effect the other way counts as inactive or inconclusive.
SMILES,PLK1 PBD block,PI5P4Ka inh,JMJD2A Tudor inh,HP1b chromo inh,G9a inh,BAZ2B block
Nc1nnc2c(n1)[nH]c1ccccc12,.,.,-10%,49%,20%[59 µM],-19%
Oc1c(Cl)cc(Cl)cc1/C=N/c1nccs1,34µM*,?,-18%,16%,8.9µM*,-2%
CCOC(=O)c1cc(NC(=O)c2ccc(C)cc2)c(=O)n2c1oc1ccc(Cl)cc12,.,.,6%,82%,12%[59 µM],3%
C=CCn1c(SCC(=O)Nc2ccc(N(C)C)cc2)nnc1-c1cccc(C)c1,-10%,-15,50µM*,-58%,7.9µM*,45µM*
Clc1ccc(OCCCCN2CCCCC2)cc1,-10%,-1,1µM*,?,10µM*,50µM*
Cc1cc(C(C)(C)C)ccc1OCCCCN1CCCC1,2%,3,7.1µM*,-4%,?,-29%
CN(C)CCCNc1nc2cc(-c3ccc(F)cc3)sc2c(=O)n1C,-2%,11,.,.,.,.
COc1ccc(CCn2c(-n3nc(C)cc3C)nc3c2c(=O)[nH]c(=O)n3C)cc1,3µM*,?,3.2µM*,-14%,.,.
COc1cc(CNCc2c[nH]c3ccccc23)cc(OC)c1,7%,1,3.5µM*,?,14µM*,56µM*
Cc1cc(N2C(=O)C(O)=C(C(=O)c3cc4ccccc4o3)C2c2ccc([N+](=O)[O-])cc2)no1 (configuration not stated),38µM*,?,-28%,6%,45µM*,?
COc1cc(-c2ccc3ncnc(NCc4ccc(C)o4)c3c2)cc(OC)c1OC,.,.,50µM*,.,.,.
Cc1cccc(NC(=O)c2n[nH]c([N+](=O)[O-])c2Br)c1C,0%,-14,-4%,43%,40µM*,-25%
CCC(C)S(=O)(=O)c1oc(-c2cccs2)nc1S(=O)(=O)c1ccccc1 (configuration not stated),.,.,-20%,47%,18µM*,-8%
CN1CCc2c(C#N)c(N3CCCCC3)nc(NCc3ccccc3)c2C1,?,.,?,-17%,40µM*,?
CCN1CCN(c2cc(C)c3cc(NC(=O)c4cccs4)ccc3n2)CC1,0%,0,-34%,-18%,13%[12.7 µM],-20%
CN(C)CCCN1c2ccccc2CCc2ccc(Cl)cc21,1%,10,-29%,26%,8%[21.5 µM],?
Brc1cccc(C2Nc3cccc4cccc(c34)N2)c1,?,-22,-13%,-13%,35µM*,?
COc1ccc([C@H]2C(C(=O)O)=C[C@@H](CC3CCCC3)N2S(=O)(=O)c2ccc(C)cc2)cc1OC,-10%,2,-36%,6%,.,.
COCCNC(=O)Cn1cc(/C=C(\C#N)C(=O)NC2CCCC2)c2ccccc21,-3%,-7,-23%,28%,31%[0.501 µM],6%
Cc1cn[nH]c1,-8%,-1,?,5%,19µM*,5%
COc1ccc(OCc2n[nH]c(=S)n2-c2ccc(C)cc2)cc1,3%,-5,?,7%,?,-32%
CCOC(=O)C1CCN(Cc2nc3ccc(Cl)cc3n2CCO)CC1,-1%,1,1.1µM*,14µM*,?,45µM*
Cc1ccc(C(=O)Nc2onc3c2CCCC3)cc1,.,.,-11%,31%,-7%[59 µM],0%
CN(C)CCCc1cc(C(=O)Nc2ccc(-c3ccncc3)cc2)ccc1O,.,.,.,.,25µM*!,.
O=C(CN1C(=O)NC2(CCCC2)C1=O)c1ccc(Cl)s1,2%,-25,-8%,8%,79µM*,-2%
SMILES,PLK1 PBD block,PI5P4Ka inh,JMJD2A Tudor inh,HP1b chromo inh,G9a inh,BAZ2B block
Cc1ccccc1-c1noc(-c2ccc(NCC3CCCO3)c([N+](=O)[O-])c2)n1 (configuration not stated),.,.,-8%,14%,-29%[59 µM],-19%
Cc1c(CCNC(=O)c2ccc(Br)o2)sc2nc(-c3ccc(F)cc3)nn12,.,.,50µM*,24%,-5%[59 µM],-23%
COc1ccc(-c2cccc(-c3nc4ccc(Cl)cn4c3NC3CCCCC3)c2)cc1,0%,-10,-34%,18%,.,.
COc1ccc(C2C=C(c3ccc(Br)s3)Nc3ncnn32)cc1OC (configuration not stated),.,.,.,.,11µM*,?
Cc1ccc(N2CC(NC(=O)c3ccc4c(c3)OCO4)CC2=O)cc1 (configuration not stated),.,.,-14%,-5%,10%[59 µM],0%
Cc1nnc(SCC(=O)NCC2COc3ccccc3O2)s1 (configuration not stated),2%,1,-6%,19%,-13%[12.7 µM],-5%
CCCCc1c(C)c(C#N)c2[nH]c3ccccc3n2c1=O,-15%,11,-20%,54%,-36%[59 µM],2%
Cc1cc(-c2n[nH]c(=S)n2/N=C/c2cccs2)n[nH]1,-13%,0,6.3µM*,7%,0.35µM*,-38%
Cc1ccc2nc(SCC(=O)Nc3ccc(F)cc3F)[nH]c2c1,-14%,12,-19%,38%,?,2%
COc1cc2ncnc(NCc3ccccc3)c2cc1OC,-10%,3,-15%[11.4 µM],55%,71µM*,10%
COc1cccc(CN2CCC(C(=O)N3CCN(c4ccccc4F)CC3)CC2)c1,-3%,-2,8.9µM*,?,10µM*,-33%
Cc1cc(C(=O)COC(=O)Cc2ccc(Br)cc2)c(C)n1C,-1%,5,-30%,2%,?,50µM*
CCOc1cc(/C=C/c2cc(C(=O)O)c3ccccc3n2)ccc1OC,-8%,-8,2%,47%,71µM*,13%
CCOP(=O)(OCC)C(NC(=O)c1cc([N+](=O)[O-])cc([N+](=O)[O-])c1)C(F)(F)F (configuration not stated),21µM*,-2,?,?,?,?
COc1ccc(CCNC(=O)CSc2cc(=O)n(C)c3ccccc23)cc1OC,.,.,-5%,48%,?,.
Cc1ccc([N+](=O)[O-])cc1S(=O)(=O)Nc1cccc(-c2ccc(N3CCCC3)nn2)c1,-14%,-7,-28%,2%,14µM*,?
Cc1cccc(OCCCCn2c(C3CC(=O)N(c4ccccc4Cl)C3)nc3ccccc32)c1 (configuration not stated),.,.,-35%,3%,13µM*,50µM*
Cc1cccc(-c2nc(C)c(CCNC(=O)C(=O)Nc3ccccc3C#N)s2)c1,.,.,-29%,23%[57 µM],12%[59 µM],1%
CC1CN(CCCCOc2ccc(Cl)c3ccccc23)CC(C)O1 (configuration not stated),8%,19,11µM*,-33%,.,?
